Values joined by “and” are separate entries in the source; they are usually repeats but may differ in a detail not shown here. Equal entries are not always repeated. Inconclusive results are not listed. Active and inactive are the calls of the source. Unless noted, calls come from the whole dose curve; as a rule, active = well fitted curve in the direction sought with a large enough effect; inconclusive = small, poorly fitted or top-dose-only effect, or another doubt; inactive = no such curve, though single readings can be large; an effect the other way counts as inactive or inconclusive.
Tests used:
[1] = qHTS Assay for Lipid Storage Modulators (AID 1519; calls by dose curve; for activity change, negative = inhibition: % is set by controls: 0 for no effect and ±100 for the full control effect); conditions: Drosophila S3 cells, BODIPY lipid droplet/cell ratio, laser cytometry, cells loaded with oleic acid
Summary of the method: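 Cells seeded at 5,000 per well were treated with compounds over a concentration series and loaded with oleic acid (400 uM, as added). Lipid droplet fluorescence (488 nm excitation, 500-530 nm channel) was read by laser-scanning cytometry and normalized to 20 uM Triacsin C.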

[2] = Validation of Assay for Modulators of Lamin A Splicing (AID 1459; active = well fitted curve in the direction sought with a large enough effect in the signal ratio; the % refers to the signal ratio;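 note: cells exposed to compound for two days before reading; 0% is about no effect; ratio rise marks activators and ratio drop marks inhibitors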); conditions: Lamin A splicing dual RFP/GFP fluorescence reporter; series mostly up to 9.22 µM
Summary of the method: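 HeLa S3 lamin A-EGFP/DsRed2 stable clone, 600 cells/well, Opti-MEM 2% FBS; compounds by pin tool; 48 hrs, 37 °C/5% CO2; Acumen 488 nm scan, objects 10-100 um; GFP/RFP intensity ratio.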

[3] = target: DNA repair nuclease/redox regulator APEX1 (Homo sapiens) (UniProt P27695); assay: qHTS Validation Assay for Inhibitors of the Human Apurinic/apyrimidinic Endonuclease 1 (APE1) (AID 1705;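 note: TAMRA fluorescence gain over two minutes as APE1 cuts a quenched THF abasic duplex; % is set by controls: 0 for no effect and ±100 for the full control effect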); conditions: purified APE1 endonuclease activity, fluorescence, titration; series mostly up to 57.1 µM
Summary of the method: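 qHTS, 1536-well. APE1 + cpd 15 min RT → 50 nM TAMRA/BHQ-2 THF-abasic dsDNA substrate → kinetic fluorescence, 3 reads/60 s; delta(read3−read1) = reaction progress. No-enzyme buffer = negative control.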

[4] = Counterscreen for APE1 Inhibitors: Fluorescent Dye Displacement Validation Assay (AID 1707); conditions: fluorescent dye displacement from DNA; series mostly up to 57.1 µM;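 note: plate controls were ThO with dsDNA and no compound for no effect and ThO without dsDNA for full effect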
Summary of the method: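 Thiazole Orange displacement from dsDNA: 250 nM ThO with 50 nM TAMRA-labelled abasic-site (tetrahydrofuran) duplex in 50 mM Tris-HCl pH7.5, 50mM NaCl, 2 mM MgCl2, 0.01% Tween-20. Loss of endpoint fluorescence (ex 480 nm, em 540 nm) flags DNA binders.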

[5] = target: Endonuclease 4 (Escherichia coli (strain K12)) (UniProt P0A6C1); assay: Counterscreen for APE1 Inhibitors: qHTS Validation Assay for Inhibitors of Endonuclease IV (AID 1708); note: % is set by controls: 0 for no effect and ±100 for the full control effect; conditions: E. coli endonuclease IV, DNA cleavage fluorescence; series mostly up to 57.1 µM
Summary of the method: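 Enzymatic AP-site incision assay using a double-stranded THF substrate labelled with TAMRA and BHQ-2; released fluorescence signals activity. Enzyme 2 nM, substrate 50 nM, 15 min compound preincubation.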

[6] = qHTS for differential inhibitors of proliferation of Plasmodium falciparum line 7G8 (AID 1815); conditions: Plasmodium falciparum 7G8 proliferation inhibition; series mostly up to 28.7 µM;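 note: parasite growth measured after three days of incubation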; note: potency is the fitted concentration of half-maximal effect;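 for activity change, negative = inhibition: plate controls were vehicle wells for no effect and reference inhibitor wells for full effect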
[7] = qHTS for differential inhibitors of proliferation of Plasmodium falciparum line GB4 (AID 1816); conditions: Potency: Plasmodium falciparum GB4 proliferation inhibition; series mostly up to 28.7 µM;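 note: parasite growth measured after 72 h incubation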; note: potency is the fitted concentration of half-maximal effect;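 for activity change, negative = inhibition: 0% = vehicle DMSO and -100% = reference inhibitor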
[8] = qHTS for differential inhibitors of proliferation of Plasmodium falciparum line 3D7 (AID 1876); note: potency is the fitted concentration of half-maximal effect; conditions: P. falciparum 3D7 proliferation inhibition; series mostly up to 28.7 µM
[9] = target: Alpha-galactosidase A (Homo sapiens) (UniProt P06280); assay: Counterscreen for Glucocerebrosidase Inhibitors: qHTS Assay for Human alpha-Galactosidase at pH 4.5 (AID 992); conditions: purified enzyme, fluorogenic substrate; series mostly up to 76.9 µM; note: 0% is about no effect
Summary of the method: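 Enzyme at 2 nM final was combined with compound (0.7 nM to 77 uM) and 80 uM 4-methylumbelliferyl alpha-D-galactopyranoside in 50 mM citric acid, 0.005% Tween-20, pH 4.5. After 20 min at room temperature, fluorescence was read (Ex 365/Em 440 nm); AC50 came from Hill fits.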

[10] = target: alpha-glucosidase (Oryza sativa, rice) (UniProt Q653V4); assay: Counterscreen for Glucocerebrosidase Inhibitors: qHTS Assay for Rice alpha-Glucosidase at pH 5.0 (AID 997); conditions: rice alpha-glucosidase enzyme activity; series mostly up to 76.9 µM;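 note: 0% = full activity with enzyme and -100% = basal without enzyme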
Summary of the method: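 Rice alpha-glucosidase (4 nM final) with 400 uM 4-methylumbelliferyl-alpha-D-glucopyranoside in citrate buffer pH 5.0, 20 min at room temperature, stopped at pH 10; fluorescence 365/440 nm, compounds 0.7 nM–77 uM, AC50 from Hill fits.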

[11] = Cell Viability - LYMP2-010 (AID 981); conditions: LYMP2-010 lymphoblastoid cell viability, qHTS; series mostly up to 92.2 µM;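 note: cells exposed to compound for 24 hours at 37 °C; % is set by controls: 0 for no effect and ±100 for the full control effect; nearly all actives have a fitted effect of over 55% in size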
Summary of the method: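 Acute toxicity is scored as a concentration-dependent loss of cellular ATP in human lymphoblastoid cells after 24 hr compound exposure in complete medium. Tetraoctylammonium bromide is the positive control.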

[12] = Cell Viability - LYMP2-016 (AID 984); conditions: LYMP2-016 lymphoblastoid cell viability, qHTS; series mostly up to 92.2 µM;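 note: cells exposed to compound for 24 hours at 37 °C; % is set by controls: 0 for no effect and ±100 for the full control effect; nearly all actives have a fitted effect of over 55% in size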
Summary of the method: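 Cells were seeded at 2500 per well and rested 5 hr before a 24 hr compound exposure at 37 C. Viability was then gauged as cellular ATP by luciferase luminescence, with AC50 values fitted to the Hill equation.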

[13] = Cell Viability - LYMP2-018 (AID 985); conditions: LYMP2-018 lymphoblastoid cells, viability (qHTS); series mostly up to 92.2 µM;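 note: plate controls were DMSO only for no effect and tetraoctylammonium bromide at 92 µM for full effect; nearly all actives have a fitted effect of over 50% in size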
Summary of the method: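 Acute cytotoxicity is scored as a concentration-dependent drop in intracellular ATP after 24 hr exposure of the lymphoblastoid line in complete culture medium, measured by luciferase luminescence. Potency is expressed as AC50 from Hill modelling.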

[14] = Cell Viability - LYMP2-026 (AID 989); conditions: LYMP2-026 lymphoblastoid cell viability, qHTS; series mostly up to 92.2 µM;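 note: cells exposed to compound for 24 h at 37 °C; % is set by controls: 0 for no effect and ±100 for the full control effect; nearly all actives have a fitted effect of over 50% in size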
Summary of the method: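 Concentration-dependent loss of intracellular ATP in human lymphoblastoid cells after 24 hr at 37 C, quantified by luciferase luminescence. AC50 derived from standard Hill equation.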

[15] = Cell Viability - LYMP1-002 - Assay at 24 hr (AID 993); conditions: LYMP1-002 lymphoblastoid cells viability; series mostly up to 92.2 µM; note: % is set by controls: 0 for no effect and ±100 for the full control effect
Summary of the method: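 qHTS, LYMP1-002 lymphoblastoid, 24 h cpd, 37 C, CellTiter-Glo ATP luminescence; AC50 via Hill eq.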

[16] = Cell Viability - LYMP1-002 - Assay at 40 hr (AID 994); conditions: LYMP1-002 lymphoblastoid cell viability; series mostly up to 92.2 µM;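 note: 0% = DMSO only and full inhibition = 92 µM tetraoctylammonium bromide; nearly all actives have a fitted effect of over 60% in size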
Summary of the method: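 Viability in the human lymphoblastoid line was measured as intracellular ATP via CellTiter-Glo after 40 hr compound exposure. Tetraoctylammonium bromide served as positive control.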

[17] = measured here: cell count channel max response
[18] = measured here: lipid channel max response

Chain of Alpha-galactosidase A (Homo sapiens) (P06280 whole entry, looked up): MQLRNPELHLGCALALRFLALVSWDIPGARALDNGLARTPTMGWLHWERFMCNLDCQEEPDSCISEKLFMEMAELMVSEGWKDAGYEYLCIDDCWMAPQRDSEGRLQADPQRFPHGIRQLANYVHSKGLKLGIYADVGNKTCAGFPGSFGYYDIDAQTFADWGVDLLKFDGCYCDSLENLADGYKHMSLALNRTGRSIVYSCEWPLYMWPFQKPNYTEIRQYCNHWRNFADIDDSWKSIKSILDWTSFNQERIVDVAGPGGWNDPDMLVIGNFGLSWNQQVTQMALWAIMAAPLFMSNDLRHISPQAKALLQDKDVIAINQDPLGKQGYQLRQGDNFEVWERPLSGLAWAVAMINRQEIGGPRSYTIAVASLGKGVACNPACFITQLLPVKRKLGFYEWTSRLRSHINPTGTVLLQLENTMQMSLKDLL
Chain of DNA repair nuclease/redox regulator APEX1 (Homo sapiens) (P27695 whole entry, looked up): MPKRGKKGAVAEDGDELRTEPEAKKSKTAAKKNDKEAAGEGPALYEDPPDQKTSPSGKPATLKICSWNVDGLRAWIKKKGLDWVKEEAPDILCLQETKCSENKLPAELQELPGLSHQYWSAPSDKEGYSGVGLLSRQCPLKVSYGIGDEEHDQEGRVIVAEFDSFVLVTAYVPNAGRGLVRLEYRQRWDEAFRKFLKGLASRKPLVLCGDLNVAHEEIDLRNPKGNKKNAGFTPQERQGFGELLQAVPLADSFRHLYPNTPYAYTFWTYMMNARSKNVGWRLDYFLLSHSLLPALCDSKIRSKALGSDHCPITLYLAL

CCOc1ccc2ccccc2c1C(=O)N[C@@H]1C(=O)N2[C@@H]1SC(C)(C)[C@@H]2C(=O)O
activity change, negative = inhibition ([1]; at 25.7 µM (top of the series)): -0.855% (inactive)
max response [1, 17]: -15.7%
max response [1, 18]: -15.1%

CC(C)(C)c1onc(OCP(=O)(O)O)c1CC(N)C(=O)O (stereo not drawn)
outcome [2]: inactive
activity change, negative = inhibition ([1]; at 57.5 µM (top of the series)): -0.922% (inactive)
max response [1, 17]: -37.6%
max response [1, 18]: -40.1%
Potency [3]: inactive
Potency [4]: inactive
Potency [5]: inactive
Potency [6]: inactive
Potency [7]: inactive
Potency [8]: inactive

CC(C)(C(=O)O)c1ccc(C(O)CCCN2CCC(C(O)(c3ccccc3)c3ccccc3)CC2)cc1 (stereo not drawn)
outcome [2]: inactive
activity change, negative = inhibition ([1]; at 57.5 µM (top of the series)): 2.57% (inactive) and -0.0758% (inactive)
max response [1, 17]: 23% and -17.7%
max response [1, 18]: 28% and -18.6%
Potency [4]: inactive
Potency [5]: inactive
Potency [6]: inactive
Potency [7]: inactive
Potency [8]: inactive

CNCC(O)c1ccc(O)c(O)c1 (stereo not drawn)
outcome [2]: inactive
Potency [3]: inactive
Potency [4]: inactive
Potency [5]: inactive

c1ccc(CN(CC2=NCCN2)c2ccccc2)cc1
activity change, negative = inhibition ([1]; at 25.7 µM (top of the series)): -2.49% (inactive)
activity change, negative = inhibition ([1]; at 57.5 µM (top of the series)): -1.31% (inactive)
max response [1, 17]: 2.23% and 6.19%
max response [1, 18]: -3.05% and 6.55%

O=c1cc[nH]c(=S)[nH]1
activity change, negative = inhibition ([1]; at 57.5 µM (top of the series)): 7.12% (inactive)
max response [1, 17]: 11.5%
max response [1, 18]: 29.2%

O=C1NS(=O)(=O)c2ccccc21
activity change, negative = inhibition ([1]; at 57.5 µM (top of the series)): 6.8% (inactive)
max response [1, 17]: 18.3%
max response [1, 18]: 29.2%

CCN(CC)C(C)CN1c2ccccc2Sc2ccccc21 (stereo not drawn)
activity change, negative = inhibition ([1]; at 57.5 µM (top of the series)): 2.47% (inactive)
max response [1, 17]: -20.9%
max response [1, 18]: -15.4%

CC(C(O)c1ccc(O)cc1)N1CCC(Cc2ccccc2)CC1 (stereo not drawn)
activity change, negative = inhibition ([1]; at 57.5 µM (top of the series)): 3.33% (inactive)
max response [1, 17]: 9.6%
max response [1, 18]: 16%
Potency [3]: inactive
Potency [4]: inactive
Potency [5]: inactive
Potency [6]: 7.08 µM (active)
Potency [7]: 3.98 µM (active)
Potency [8]: 4.47 µM (active)

OC[C@H]1O[C@@H](O[C@@H]2[C@@H](CO)O[C@](O)(CO)[C@H]2O)[C@H](O)[C@@H](O)[C@H]1O
activity change, negative = inhibition ([1]; at 57.5 µM (top of the series)): -5.86% (inactive)
max response [1, 17]: -20.2%
max response [1, 18]: -24.3%

O=C(CCCN1CCN(c2ccccn2)CC1)c1ccc(F)cc1
activity change, negative = inhibition ([1]; at 25.7 µM (top of the series)): 0.351% (inactive)
activity change, negative = inhibition ([1]; at 57.5 µM (top of the series)): 15.3% (inactive)
max response [1, 17]: -7.79% and 5.38%
max response [1, 18]: -10.2% and 27.2%

C#CCN(C)Cc1ccccc1
outcome [9]: inactive
outcome [10]: inactive
activity change, negative = inhibition ([1]; at 25.7 µM (top of the series)): -2.03% (inactive)
max response [1, 17]: -10.9%
max response [1, 18]: -13.8%
Potency [3]: inactive
Potency [4]: inactive
Potency [5]: inactive
Potency [6]: inactive
Potency [7]: inactive
Potency [8]: inactive

Nc1ccc(S(=O)(=O)Nc2nccs2)cc1
Potency [11]: inactive
Potency [12]: inactive
Potency [13]: inactive
Potency [14]: inactive
Potency [15]: inactive
Potency [16]: inactive
activity change, negative = inhibition ([1]; at 25.7 µM (top of the series)): 0.978% (inactive)
activity change, negative = inhibition ([1]; at 57.5 µM (top of the series)): 7.82% (inactive)
max response [1, 17]: 0.0037% and 29.7%
max response [1, 18]: 1.28% and 42.1%

CC(C)NC[C@H](O)c1ccc(O)c(O)c1
outcome [9]: inactive
outcome [10]: inactive
activity change, negative = inhibition ([1]; at 25.7 µM (top of the series)): -3.67% (inactive)
activity change, negative = inhibition ([1]; at 57.5 µM (top of the series)): 0.654% (inactive) and 2.27% (inactive)
max response [1, 17]: -12.5% and 0.715% and 18.4%
max response [1, 18]: -17.7% and 2.86% and 19.2%
Potency [3]: inactive
Potency [4]: inactive
Potency [5]: inactive
Potency [6]: inactive
Potency [7]: inactive
Potency [8]: inactive

— PubChem BioAssay (NCATS)
